Reference: PubChem BioAssay (NCI)
About 79,000 compounds went through this panel and 15% of them were active in at least one assay; those are over-represented in the sample as a whole. Calls of active or inactive are those of the source. Rule as the data show it: active = growth inhibition above about 70%; inactive = the rest.

Columns and labels:
[1] = NCI Yeast Anticancer Drug Screen. Data for the rad52 strain (AID 147);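 also: 0% = growth of vehicle-treated control cultures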; settings: S. cerevisiae rad52 mutant growth inhibition, hits give high values
Summary of the method: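 Read-out: growth inhibition versus vehicle-treated controls. Cells were a DNA repair-deficient yeast strain treated with compounds.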

[2] = NCI Yeast Anticancer Drug Screen. Data for the wt1 strain (AID 149);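 also: 0% = growth of vehicle-treated wt1 cultures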; settings: S. cerevisiae wt1 strain (SPY 50644) growth inhibition, hits give high values
Summary of the method: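 wt1 yeast, compound-treated; % growth inhibition vs vehicle control.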

[3] = NCI Yeast Anticancer Drug Screen. Data for the rad50EPP+ strain (AID 151);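 also: 0% = growth of vehicle-treated control cultures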; settings: S. cerevisiae rad50 mutant strain, hits give high values
Summary of the method: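 Growth inhibition read against vehicle controls in rad50EPP+ yeast, a strain altered in DNA damage repair, after compound exposure.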

[4] = NCI Yeast Anticancer Drug Screen. Data for the rad50 strain (AID 155);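 also: 0% = growth of vehicle-only cultures of the same strain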; settings: S. cerevisiae rad50 strain growth inhibition, hits give high values
Summary of the method: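 Genetically altered yeast (DNA repair pathway); compound treatment; growth inhibition vs vehicle ctrl.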

[5] = NCI Yeast Anticancer Drug Screen. Data for the mec2-1 strain (AID 157); settings: S. cerevisiae mec2-1 strain, hits give high values
Summary of the method: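 Yeast mec2-1 mutant treated with compound. Readout: growth inhibition vs vehicle controls.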

[6] = NCI Yeast Anticancer Drug Screen. Data for the rad14 strain (AID 159);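 also: 0% = growth of vehicle-treated control cultures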; settings: S. cerevisiae rad14 strain growth inhibition, hits give high values
Summary of the method: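 Test compounds were applied to a repair-deficient yeast strain. Its growth was then compared with that of cultures given vehicle alone, and inhibition was expressed relative to those controls.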

[7] = NCI Yeast Anticancer Drug Screen. Data for the sgs1 mgt1 strain (AID 161);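 also: 0% = growth of cultures given vehicle only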; settings: S. cerevisiae sgs1 mgt1 strain, hits give high values
Summary of the method: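 Read-out: growth inhibition vs vehicle controls. Cells: mutant yeast strain deficient in DNA damage repair.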

[8] = NCI Yeast Anticancer Drug Screen. Data for the CLN2oe strain (AID 163);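 also: 0% = growth of vehicle-only control cultures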; settings: S. cerevisiae CLN2oe strain, hits give high values
Summary of the method: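 Read-out: yeast growth inhibition, expressed relative to vehicle-only controls. The strain bears an engineered cell-cycle alteration.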

[9] = NCI Yeast Anticancer Drug Screen. Data for the cln2 rad14 strain (AID 165);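 also: 0% = growth equal to vehicle treated cultures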; settings: S. cerevisiae cln2 rad14 strain, hits give high values
Summary of the method: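 cln2 rad14 yeast strain; compound exposure; growth inhibition read vs vehicle controls.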

[10] = NCI Yeast Anticancer Drug Screen. Data for the bub3 strain (AID 167); settings: S. cerevisiae bub3 mutant strain, hits give high values
Summary of the method: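 Yeast carrying a defined mutation is treated with each compound, and growth is compared with that of vehicle-exposed cells to give inhibition.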

[11] = NCI Yeast Anticancer Drug Screen. Data for the wt2 strain (AID 169);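 also: 0% = growth of vehicle-treated yeast cultures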; settings: S. cerevisiae wt2 strain growth inhibition, hits give high values
Summary of the method: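 Read-out: growth inhibition versus vehicle-treated control cultures after compound exposure of the yeast strain.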

[12] = NCI Yeast Anticancer Drug Screen. Data for the mlh1 strain (AID 171);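 also: 0% = growth of vehicle-treated control cultures of the same strain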; settings: S. cerevisiae mlh1 strain growth inhibition, hits give high values
Summary of the method: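 Read-out: growth inhibition versus vehicle controls. Strain: engineered yeast with a defined DNA repair or cell cycle defect, compound-treated.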

[13] = NCI Yeast Anticancer Drug Screen. Data for the sgs1 strain (AID 173);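 also: 0% = growth of vehicle-only control cultures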; settings: S. cerevisiae sgs1 mutant, hits give high values
Summary of the method: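 Read-out: yeast growth inhibition relative to vehicle controls, following compound exposure of a strain with a defined DNA repair/cell cycle alteration.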

[14] = NCI Yeast Anticancer Drug Screen. Data for the mlh1 rad18 strain (AID 175); settings: S. cerevisiae mlh1 rad18 strain growth inhibition, hits give high values
Summary of the method: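 Yeast w/ defined DNA-repair lesions; compound exposure; growth vs vehicle controls → % inhibition.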

[15] = NCI Yeast Anticancer Drug Screen. Data for the rad18 strain (AID 177); settings: S. cerevisiae rad18 mutant growth inhibition, hits give high values
Summary of the method: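 Readout: growth inhibition vs vehicle controls. Cells: genetically altered yeast strain, DNA repair defect.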

[16] = NCI Yeast Anticancer Drug Screen. Data for the mgt1 strain (AID 153); settings: S. cerevisiae mgt1 mutant growth inhibition, hits give high values
Summary of the method: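 mgt1 yeast grown with test compound; read-out is growth inhibition versus vehicle-treated cultures.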

[17] = at 5.0 µM (retest, dose inferred, filed as 0.5)
[18] = at 50.0 µM (retest, dose inferred, filed as 5.0)

Measured: growth inhibition

O=C(O)c1ccccc1/C=N/N=C1c2ccccc2-c2ccccc21
inactive: [1]; at 1.2 µM -3% | [1]; at 3.7 µM -1% | [1]; at 11.0 µM -1% | [1]; at 33.0 µM 0% | [1]; at 100.0 µM 2% | [2]; at 1.2 µM -1% | [2]; at 3.7 µM 0% | [2]; at 11.0 µM 1% | [2]; at 33.0 µM 0% | [2]; at 100.0 µM 7% | [3]; at 1.2 µM -4% | [3]; at 3.7 µM 3% | [3]; at 11.0 µM -2% | [3]; at 33.0 µM 9% | [3]; at 100.0 µM 15% | [4]; at 1.2 µM 0% | [4]; at 3.7 µM -6% | [4]; [17] 10% | [4]; at 11.0 µM 7% | [4]; at 33.0 µM 0% | [4]; [18] 45% | [4]; at 50.0 µM 50.8% | [4]; at 100.0 µM 13% | [5]; at 1.2 µM -2% | [5]; at 3.7 µM -1% | [5]; [17] 2% | [5]; at 11.0 µM -2% | [5]; at 33.0 µM 0% | [5]; [18] 15% | [5]; at 50.0 µM 61.4% | [5]; at 100.0 µM 11% | [6]; at 1.2 µM 0% | [6]; at 3.7 µM -1% | [6]; at 11.0 µM 0% | [6]; at 33.0 µM -10% | [6]; at 100.0 µM 8% | [7]; [17] -7% | [7]; [18] 60% | [7]; at 50.0 µM 50% | [8]; at 1.2 µM -4% | [8]; at 3.7 µM 0% | [8]; at 11.0 µM 0% | [8]; at 33.0 µM -5% | [8]; at 100.0 µM 1% | [9]; [17] -23% | [9]; at 50.0 µM 45.7% | [10]; at 1.2 µM -3% | [10]; at 3.7 µM -1% | [10]; [17] -9% | [10]; at 11.0 µM 9% | [10]; at 33.0 µM 7% | [10]; [18] -3% | [10]; at 50.0 µM 48.5% | [10]; at 100.0 µM 4% | [11]; at 1.2 µM -1% | [11]; at 3.7 µM 0% | [11]; at 11.0 µM -1% | [11]; at 33.0 µM 0% | [11]; at 100.0 µM 5% | [12]; at 1.2 µM 1% | [12]; at 3.7 µM 2% | [12]; at 11.0 µM 1% | [12]; at 33.0 µM -9% | [12]; at 100.0 µM 8% | [13]; at 1.2 µM 0% | [13]; at 3.7 µM 2% | [13]; at 11.0 µM 1% | [13]; at 33.0 µM 4% | [13]; at 100.0 µM 3% | [14]; [17] -1% | [14]; [18] 39% | [14]; at 50.0 µM 68.5% | [15]; at 1.2 µM -3% | [15]; at 3.7 µM -1% | [15]; at 11.0 µM 2% | [15]; at 33.0 µM -4% | [15]; at 100.0 µM 6%
active: [9]; [18] 79%

N#CNC(N)=Nc1cc2ccccc2c2ccccc12
inactive: [1]; at 1.2 µM 34% | [1]; at 3.7 µM 60% | [2]; at 1.2 µM 3% | [2]; at 3.7 µM 25% | [2]; at 11.0 µM 61% | [16]; at 1.2 µM 27% | [16]; at 3.7 µM 40% | [4]; at 1.2 µM 45% | [4]; at 3.7 µM 69% | [4]; [17] 60% | [5]; at 1.2 µM 24% | [5]; at 3.7 µM 32% | [5]; [17] 48% | [5]; at 11.0 µM 58% | [5]; at 50.0 µM 67.1% | [6]; at 1.2 µM 36% | [6]; at 3.7 µM 53% | [7]; [17] 57% | [8]; at 1.2 µM 38% | [8]; at 3.7 µM 46% | [8]; at 11.0 µM 68% | [9]; [17] 55% | [10]; at 1.2 µM 34% | [10]; at 3.7 µM 32% | [10]; [17] 40% | [10]; at 11.0 µM 67% | [11]; at 1.2 µM 17% | [11]; at 3.7 µM 12% | [11]; at 11.0 µM 62% | [12]; at 1.2 µM 31% | [12]; at 3.7 µM 50% | [13]; at 1.2 µM 20% | [13]; at 3.7 µM 58% | [14]; [17] 54% | [15]; at 1.2 µM 21% | [15]; at 3.7 µM 34%
active: [1]; at 11.0 µM 88% | [1]; at 33.0 µM 95% | [1]; at 100.0 µM 92% | [2]; at 33.0 µM 87% | [2]; at 100.0 µM 90% | [16]; at 11.0 µM 71% | [16]; at 33.0 µM 88% | [16]; at 100.0 µM 92% | [4]; at 11.0 µM 90% | [4]; at 33.0 µM 96% | [4]; [18] 97% | [4]; at 50.0 µM 89.5% | [4]; at 100.0 µM 90% | [5]; at 33.0 µM 78% | [5]; [18] 96% | [5]; at 100.0 µM 82% | [6]; at 11.0 µM 85% | [6]; at 33.0 µM 95% | [6]; at 100.0 µM 93% | [7]; [18] 96% | [7]; at 50.0 µM 78.8% | [8]; at 33.0 µM 83% | [8]; at 100.0 µM 84% | [9]; [18] 90% | [9]; at 50.0 µM 91.3% | [10]; at 33.0 µM 87% | [10]; [18] 96% | [10]; at 50.0 µM 92.2% | [10]; at 100.0 µM 93% | [11]; at 33.0 µM 89% | [11]; at 100.0 µM 89% | [12]; at 11.0 µM 78% | [12]; at 33.0 µM 92% | [12]; at 100.0 µM 91% | [13]; at 11.0 µM 87% | [13]; at 33.0 µM 96% | [13]; at 100.0 µM 96% | [14]; [18] 97% | [14]; at 50.0 µM 85.7% | [15]; at 11.0 µM 78% | [15]; at 33.0 µM 94% | [15]; at 100.0 µM 92%
